RecA splice inh = Mtb RecA intein splicing inhibitors, primary screen, biochemical, fluorescence, HTS; Protein RecA (Mycobacterium tuberculosis (strain ATCC 25618 / H37Rv)), P9WHJ3; cell-free RecA intein splicing; inhibition, % (test concentration not listed); 290,000 compounds, 0.75% hits; AID 2221, 2009; in the data active = inhibition above about 30%; inconclusive = no clear call, values can overlap the other calls
TcdB inh = TcdB glycohydrolase inhibitors, primary screen, biochemical, single point, plate reader. Toxin B (Clostridioides difficile), P18177. 350,000 compounds, 0.24% hits. inhibition, % at 9.99 µM. TcdB glycohydrolase enzymatic assay; in the data active = inhibition above about 10%
FadD28 FP inh = inhibitors of FadD28 bisubstrate probe binding, primary screen, biochemical, fluorescence polarization, single point; inhibition, % at 12.5 µM; AID 588549, 2011; 360,000 compounds, 0.22% hits; Mycobacterium tuberculosis FadD28 fatty-acid-AMP ligase; in the data active = inhibition above about 8.5%, passing the limit was not always enough; inconclusive = no clear call, values can overlap the other calls
BioA inh-1 = M. tuberculosis BioA enzyme inhibitors, primary screen, biochemical, plate reader, single point, HTS. 360,000 compounds, 0.096% hits. purified M. tuberculosis BioA enzyme. inhibition, % at 9.99 µM. 7,8-diaminopelargonic acid synthase BioA (Mycobacterium tuberculosis); in the data active = inhibition above about 40%; inconclusive = no clear call, values can overlap the other calls
Rv3671c protease = Rv3671c serine protease inhibitors, primary screen, biochemical, fluorescence polarization, M. tuberculosis H37Rv; P9WHR9; inhibition, % at 5.96 µM; 320,000 compounds, 0.048% hits; AID 2606, 2010; in the data active = inhibition above about 38%;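 also: extracellular domain of Rv3671c used as enzyme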
Target sequence (P9WHR9 whole entry, looked up, the tested form may be a part): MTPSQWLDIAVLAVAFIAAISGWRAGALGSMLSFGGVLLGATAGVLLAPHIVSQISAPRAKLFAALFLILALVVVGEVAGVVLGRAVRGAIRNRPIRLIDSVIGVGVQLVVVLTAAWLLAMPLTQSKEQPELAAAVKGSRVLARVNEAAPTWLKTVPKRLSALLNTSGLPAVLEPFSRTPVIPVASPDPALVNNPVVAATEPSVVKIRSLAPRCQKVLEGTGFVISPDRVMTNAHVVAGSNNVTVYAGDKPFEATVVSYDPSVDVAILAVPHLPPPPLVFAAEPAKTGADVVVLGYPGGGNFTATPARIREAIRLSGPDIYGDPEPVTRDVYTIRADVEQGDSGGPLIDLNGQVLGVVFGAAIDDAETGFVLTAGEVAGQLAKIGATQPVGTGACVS
UGM FP inh = M. tuberculosis UGM enzyme inhibitors, primary screen, biochemical, fluorescence polarization, single point. UDP-galactopyranose mutase (Mycobacterium tuberculosis (strain ATCC 25618 / H37Rv)), …. purified UGM, fluorescence polarization probe displacement. inhibition, % at 10 µM. 320,000 compounds, 0.06% hits; in the data active = inhibition above about 10%, passing the limit was not always enough; inconclusive = no clear call, values can overlap the other calls
BioA inh-2 = Mtb BioA enzyme inhibitors, dose response, biochemical, plate reader, cherry-pick samples, set 03; shares compounds with BioA inh-1; 310 tested, under 10 active; max activity, %; purified BioA enzyme; AID 651679, 2012;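 also: top concentration of the dilution series was 10 µM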
HepG2 cytotox = cytotoxicity in HepG2 cells, dose response, cytotoxicity control, cell-based, plate reader, cherry-pick, two tests; max activity, %; AID 651898, 2012; 310 tested, under 10 active; shares compounds with BioA inh-1
NIH3T3 tox 5 = cytotoxicity in NIH3T3 fibroblasts, dose response, cytotoxicity control, cell-based, plate reader, cherry-pick, two tests; shares compounds with BioA inh-1; activity change, negative = cytotoxicity, % at 26 µM; 310 tested, under 10 active; AID 651900, 2012
Each line names hits and unclear results; the compound was inactive in the other large screens (follow-up assays come after a bar, where shown). Only some compounds are listed: those with a hit (about 0.97% of all), similar ones and a draw of the others. Unless noted, no rule for the calls is given here.

COc1ccc(NC(=O)Cc2ccccc2)cn1	none
COc1cc(C(=O)Nc2cccnc2)cc(OC)c1OC	BioA inh-1 80 | BioA inh-2 inactive | HepG2 cytotox inactive | NIH3T3 tox 5 inactive
Cc1cccc(S(=O)(=O)N2C[C@@H]3N[C@H](C2)C3c2ccc(-c3cccc(C#N)c3)cc2)c1 (stereo partly specified)	none (no result: RecA splice inh, FadD28 FP inh, BioA inh-1, Rv3671c protease, UGM FP inh)
CN1CCN(c2cc(N3CCN(C(=O)c4ccco4)CC3)c3c4c(onc24)-c2ccccc2C3=O)CC1	none (no result: TcdB inh)
CCOC(=O)c1c(N)sc(C(N)=O)c1C	BioA inh-1 58 (no result: TcdB inh) | BioA inh-2 inactive | HepG2 cytotox inactive | NIH3T3 tox 5 inactive
CCOC(=O)c1ccc2c(c1)nc(SCc1cn3ccsc3n1)n2CC	BioA inh-1 53 (no result: TcdB inh) | BioA inh-2 inactive | HepG2 cytotox inactive | NIH3T3 tox 5 inactive
O=C(N[C@H]1CC[C@@H](CCn2cc(-c3cccnc3)nn2)O[C@@H]1CO)c1ccccc1F	BioA inh-1 55 (no result: RecA splice inh, FadD28 FP inh, Rv3671c protease, UGM FP inh) | BioA inh-2 inactive | HepG2 cytotox inactive | NIH3T3 tox 5 inactive
CCOC(=O)C1CCN(C(=O)Nc2ccc3snnc3c2)CC1	BioA inh-1 72 | BioA inh-2 inactive | HepG2 cytotox inactive | NIH3T3 tox 5 inactive
CN1c2ccc(-c3cccc(F)c3)cc2[C@H]2[C@H](CCN2C(=O)c2ccncc2)[C@@H]1CO	BioA inh-1 69 (no result: RecA splice inh, TcdB inh, FadD28 FP inh, Rv3671c protease, UGM FP inh) | BioA inh-2 inactive | HepG2 cytotox inactive | NIH3T3 tox 5 inactive
COc1cc(/C=C/C(=O)Nc2cccnc2)cc(OC)c1OC	BioA inh-1 50 | BioA inh-2 inactive | HepG2 cytotox inactive | NIH3T3 tox 5 inactive
CN(CC(=O)Nc1ccc(C#N)cc1)CC(=O)Nc1ccc(N2CCOCC2)cc1	none (no result: TcdB inh, BioA inh-1)
NC(=O)N/N=C/c1ccc(N2CCOCC2)s1	none (no result: BioA inh-1)
CN1CCN(C(=O)C[C@H]2CC[C@@H]3[C@@H](COc4ccc(NC(=O)C5CCC5)cc4C(=O)N3C)O2)CC1	none (no result: RecA splice inh, FadD28 FP inh, BioA inh-1, Rv3671c protease, UGM FP inh)
CCCN(C(=O)Cn1ncc2c([nH]c3ccccc32)c1=O)c1ccccc1C	none
O=C(O)CCS(=O)(=O)c1nc(-c2cccs2)cc(C(F)(F)F)n1	BioA inh-1 57 | BioA inh-2 inactive | HepG2 cytotox inactive | NIH3T3 tox 5 inactive
O=C(Nc1ccccc1F)N[C@@H]1CC[C@H](CCNC(=O)C2CCC2)O[C@@H]1CO	none (no result: RecA splice inh, FadD28 FP inh, Rv3671c protease, UGM FP inh)
CC(=O)Nc1ccc2c(c1)C(=O)N(C)[C@@H]1CC[C@H](CC(=O)NCC3CCCCC3)O[C@H]1CO2	none (no result: RecA splice inh, TcdB inh, FadD28 FP inh, Rv3671c protease, UGM FP inh)
Cc1ccc(S(=O)(=O)N(C)C)cc1NC(=O)CSc1nncs1	BioA inh-1 51 | BioA inh-2 inactive | HepG2 cytotox inactive | NIH3T3 tox 5 inactive
O=C(CS(=O)(=O)Cc1ccccc1)Nc1ccc(S(=O)(=O)N2CCOCC2)cc1	none
O=C(Nc1ncc2c(n1)CC(c1ccccc1)CC2=O)c1ccco1 (stereo unspecified)	BioA inh-1 98 | BioA inh-2 inactive | HepG2 cytotox inactive | NIH3T3 tox 5 inactive
COc1cc(-c2n[nH]c(=S)n2C(C)c2ccccc2)cc(OC)c1OC (stereo unspecified)	BioA inh-1 64 | BioA inh-2 inactive | HepG2 cytotox inactive | NIH3T3 tox 5 inactive
O=c1[nH]c(=O)n(C2CCCCCC2)c(O)c1C=NCc1ccc(F)cc1	none (no result: TcdB inh)

From PubChem BioAssay
